HepG2 viability – qHTS for Inhibitors of TGF-b: Cytotox Counterscreen | HepG2 CAGA-GFP viability, ATP luminescence, 18 h | Potency, µM (top dose mostly 46.1 µM), without a hit: at the top dose activity change, negative = cytotoxicity, usual class: cytotoxic | actives 0.76% (n = 410,000); also: potency is read from the fitted curve at half-maximal effect
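HepG2 CAGA-GFP cells (1000/well, DMEM with 1% FBS) received compound, then TGF-beta at 500 pg/mL final, and were incubated 18 hours at 37 degrees C. Viability was read by CellTiter-Glo luminescence. Media-only wells were set as complete cell-killing and DMSO as no toxicity.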
TGFb SMAD3 inh – qHTS for Inhibitors of TGF-b; HepG2 CAGA-GFP TGF-b/SMAD3 reporter, GFP fluorescence, 18 h; TGF-beta stimulated, 500 pg/mL final; Potency, µM (doses to about 46.1 µM), for inactives: at the top dose activity, negative = inhibition, actives largely listed as inhibitors; actives 1.2% (n = 410,000); also: potency is read from the fitted curve at half-maximal effect; % is scaled to controls: 0 for no effect and ±100 for the full control effect; nearly all actives have a fitted effect of over 65% in size
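HEPG2 CAGA-GFP reporter cells (1000/well, DMEM with 1% FBS) received compounds, then recombinant TGF-beta at 500 pg/mL final for 18 hours at 37 degrees C. Per-cell GFP summed per well was normalised to unstimulated and stimulated DMSO controls before curve fitting.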
DT40 TDP1 no CPT – qHTS for Inhibitors of human tyrosyl-DNA phosphodiesterase 1 (TDP1): qHTS in cells in absence of CPT; DT40 Tdp1-/- hTDP1 cells, no CPT, ATP luminescence, 48 h; Potency, µM (series often up to 46.2 µM), for inactives: top-dose activity change, negative = growth inhibition, most hits filed as inhibitors; actives 15% (n = 420,000); also: potency is read from the fitted curve at half-maximal effect; % is scaled to controls: 0 for no effect and ±100 for the full control effect; nearly all actives have a fitted effect of over 55% in size
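Stably hTDP1-transfected Tdp1-null chicken DT40 cells were treated with library compounds minus camptothecin and grown for at least 48 hr at 37 °C, after which cellular ATP was quantified by luminescence.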
IL-1B inflam inh – qHTS for Inhibitors of Inflammasome Signaling: IL-1-beta AlphaLISA Primary Screen. AID 743279, 2014. THP-1 LPS/ATP IL-1B secretion, AlphaLISA, 16 h; active compounds read low. actives 4.7% (n = 360,000). activity change, % at 57.5 µM; in the data active = activity change below about -50%; inconclusive = mostly about -30% to -49%; also: % is scaled to controls: 0 for no effect and ±100 for the full control effect
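Secreted IL-1B measured by AlphaLISA bead assay after 16 h compound exposure of THP-1 cells; compounds (final up to 57.5 uM) added 1 h before LPS (250 ng/mL) and ATP (1.25 mM) stimulation; lower signal means less secretion.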
S-ASM inh – Inhibitors of Secretory Acid Sphingomyelinase (S-ASM): qHTS. placental ASM, HMU-PC fluorogenic substrate, 60 min. actives 0.006% (n = 340,000). AID 504937, 2011. Potency, µM (highest dose often 57.5 µM), for inactives: at the highest dose activity change, negative = inhibition, most hits filed as inhibitors. Sphingomyelin phosphodiesterase (Homo sapiens), P17405; also: potency is read from the fitted curve at half-maximal effect
Target sequence (P17405 47-631 limits assumed): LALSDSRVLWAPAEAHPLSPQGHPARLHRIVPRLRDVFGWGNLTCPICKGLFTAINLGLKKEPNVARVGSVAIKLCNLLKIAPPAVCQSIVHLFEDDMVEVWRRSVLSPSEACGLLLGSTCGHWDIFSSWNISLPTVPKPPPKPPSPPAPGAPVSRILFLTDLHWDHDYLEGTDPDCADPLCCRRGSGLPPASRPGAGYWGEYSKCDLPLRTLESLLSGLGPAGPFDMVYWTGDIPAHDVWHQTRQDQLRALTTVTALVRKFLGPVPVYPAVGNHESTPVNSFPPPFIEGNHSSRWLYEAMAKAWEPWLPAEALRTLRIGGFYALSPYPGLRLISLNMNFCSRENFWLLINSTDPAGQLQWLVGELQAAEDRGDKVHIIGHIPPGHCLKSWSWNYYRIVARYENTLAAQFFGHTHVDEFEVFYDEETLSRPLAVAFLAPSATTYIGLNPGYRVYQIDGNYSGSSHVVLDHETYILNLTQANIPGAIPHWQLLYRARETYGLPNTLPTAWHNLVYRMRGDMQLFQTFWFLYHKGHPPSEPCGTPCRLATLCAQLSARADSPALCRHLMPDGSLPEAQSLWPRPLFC
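HMU-PC0 cleavage (9 uM final) by human placental ASM, 60 min at 37 °C following 10 min compound exposure at RT; stopped at pH 10, fluorescence Ex 386/Em 447 nm.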
TDP1 cell CPT – qHTS for Inhibitors of human tyrosyl-DNA phosphodiesterase 1 (TDP1): qHTS in cells in presence of CPT | Potency, µM (titrated, usually from 46.2 µM), without a hit: at the top dose activity change, negative = growth inhibition, most hits filed as inhibitors | chicken DT40 Tdp1-/-;hTDP1 cells + 20 nM CPT, ATP luminescence, 48 h | AID 686979, 2013 | actives 12% (n = 420,000); also: potency is read from the fitted curve at half-maximal effect; % is scaled to controls: 0 for no effect and ±100 for the full control effect; nearly all actives have a fitted effect of over 55% in size
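Cell growth measured by CellTiter-Glo luminescence after a minimum 48 h, 37 C compound exposure with 20 nM CPT in Tdp1-knockout DT40 cells stably expressing hTDP1, seeded 400/well; qHTS titration format.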
Starred values were filed as active, the others as inactive; ? = inconclusive; / = not tested or not shown; [ ] = dose if it differs, or a comment. This is a sample that favours compounds with a hit; in the whole collection about 19% have one here. Unless noted, calls follow the shape of the dose curve; as a rule, active = well fitted curve in the direction sought with a large enough effect; inconclusive = small, poorly fitted or top-dose-only effect, or another doubt; inactive = no such curve, though single readings can be large; an effect the other way counts as inactive or inconclusive.

SMILES	HepG2 viability	TGFb SMAD3 inh	DT40 TDP1 no CPT	IL-1B inflam inh	S-ASM inh	TDP1 cell CPT
COCCCn1c(=N)c(C(=O)NC2CCCC2)cc2c(=O)n3ccccc3nc21	-21.3%	20.5%	-0.7%	/	/	1.1%
CCCn1c2ccccc2c2cnn(CC(=O)NC3CCC(C)CC3)c(=O)c21 (stereo unspecified)	4.4%	3.2%	4.4%	10.2	0.5%	-2.9%
ON(Cc1c(F)cccc1Cl)Cc1c(F)cccc1Cl	0.5%	9.5%	-11.7%	0.0	5.7%	3.4%
CC1CCCN(C(=O)COC(=O)CNS(=O)(=O)c2ccc3ccccc3c2)C1 (stereo unspecified)	1.3%	0.3%	-3.7%	2.9	-0.6%	-9.0%
CC1CCN(C(=O)C2COc3ccccc3O2)CC1 (stereo unspecified)	14.2%	21.1%	-1.6%	-18.5	0.9%	-12.1%
CCc1ccc(CNCc2c(C(=O)O)n(Cc3cccc(F)c3)c3cc(OC)ccc23)cc1	-101.3%	?	20.6µM*	/	/	23.1µM*
Cc1ccc(OCC(=O)Nc2ccc(OCc3cc(=O)n4cccc(C)c4n3)cc2)cc1C	0.5%	-3.9%	-36.7%	/	/	-24.2%
Nc1nc(SCC(=O)c2cc3ccccc3o2)n[nH]1	10.5%	3.6%	-8.8%	10.5	-3.4%	-0.5%
O=C(NCc1ccc(F)cc1)C1CCN(C(=O)c2cnn(-c3ccccc3)c2-n2cccc2)CC1	-10.4%	?	?	/	/	?
Cc1ccc(-c2nnc(Nc3ccc(C(=O)N(C)C)cc3)c3ccccc23)cc1S(=O)(=O)NCC1CCCO1 (stereo unspecified)	-54.5%	-4.0%	23.1µM*	-23.4	16.6%	14.6µM*
Cn1c(=O)c2c(-c3ccccc3)n3c(c2n(C)c1=O)C(c1ccc([N+](=O)[O-])cc1)Nc1ccccc1-3 (stereo unspecified)	-13.9%	-6.0%	14.6µM*	/	/	16.4µM*
Cc1ccc2c(c1)N(CC(=O)NCCCN1CCN(C)CC1)C(=O)CO2	3.2%	12.8%	-14.4%	-4.9	-0.2%	4.0%
Cc1ccc(C)c(N(CC(=O)NC2CCCC2)C(=O)c2cc3cc4cc(C)ccc4nc3s2)c1	2.9%	-3.7%	11.2µM*	18.6	0.7%	8.2µM*
N#Cc1ccc(Nc2nc(-c3ccc(O)cc3O)cs2)cc1C(F)(F)F	-110.5%	?	10.3µM*	-100.7*	-21.7%	13µM*
c1ccc2nc3c(cc2c1)CCCCC3	-2.2%	-13.0%	13µM*	14.7	-0.1%	18.4µM*
Cc1cc(C(=O)OCC(=O)NCc2ccc(F)cc2)c2ccccc2n1	-3.8%	-10.1%	-11.3%	0.0	-0.3%	?
CC1CCN(c2ccc3c(c2)S(=O)(=O)c2cccc(C(=O)NC4CC4)c2C3=O)CC1	-20.8%	3.5%	?	14.0	-1.6%	?
CCOC(=O)c1c(S(=O)(=O)NCC(=O)Nc2cc(C)ccn2)c(C)n(C)c1C	-5.9%	-10.6%	22.0%	-3.7	-0.6%	8.2%
O=c1c2ccc([N+](=O)[O-])cc2ncn1CCOc1ccc(Cl)cc1	-32.8%	?	14.6µM*	-6.4	-3.7%	18.4µM*
COc1ccc(NC(=O)CSc2nc3ccccc3c(=O)n2CCCN2CCC(C)CC2)c(OC)c1	-7.5%	-4.7%	?	-61.7*	-4.6%	-7.8%
CC1(C)CC(OC(=O)c2ccccc2)CC(C)(C)N1	-2.9%	9.5%	1.6%	-7.3	-1.6%	-18.0%
Nc1nc2n(n1)C(c1ccccc1Cl)CC(c1ccc(F)cc1)N2 (stereo unspecified)	-23.3%	-16.1%	?	-4.4	5.8%	16.4µM*
COc1cccc(NC(=O)CSc2nc3c(c(=O)n2C)SC(C)C3)c1 (stereo unspecified)	-10.0%	2.7%	?	15.9	7.4%	?
COc1cc(C2C=C(C34CC5CC(CC(C5)C3)C4)NC(=S)N2)cc(OC)c1OC (stereo unspecified)	-16.4%	-12.1%	5.8µM*	0.0	-10.0%	?
Cc1nc2cc(-c3cccc(F)c3)nn2c(C)c1CCC(=O)NCCc1ccccc1	-1.8%	-13.2%	?	/	/	25.9µM*
SMILES	HepG2 viability	TGFb SMAD3 inh	DT40 TDP1 no CPT	IL-1B inflam inh	S-ASM inh	TDP1 cell CPT
CCc1ccc(-c2cc(C)no2)cc1S(=O)(=O)Nc1cccc(CN2CCCC2)c1	-1.7%	2.0%	21.5%	-11.0	-0.5%	-14.4%
Cc1ccc(C(OCC(O)CNCc2ccc(F)cc2)c2ccccc2)cc1 (stereo unspecified)	-101.8%	?	16.4µM*	-97.9*	-11.7%	14.6µM*
COc1ccc2c(CNCCc3ccc(SC)cc3)c(C(=O)O)n(Cc3ccc(F)cc3)c2c1	-107.0%	?	11.6µM*	/	/	16.4µM*
COCCN1CCN(c2cc(-c3ccccc3)nc3cc(-c4cccc(F)c4)nn23)CC1	-35.0%	?	9.2µM*	-79.4*	139.8%	8.2µM*
CCc1ccc(NC(=O)c2cc3c([nH]c2=O)CC(C)(C)CC3=O)cc1	10.1%	28.6%	3.8%	/	/	0.7%
Cc1cccc(NC(=S)NNC(=O)c2csc3c2CCCC3)c1	0.0%	?	?	6.0	-2.9%	?
COc1ccc(N/C(=N\c2nc(C)cc(C)n2)NC(C)=O)cc1OC	-4.1%	4.8%	?	-13.4	-1.0%	-26.8%
CC1=NCCN1S(=O)(=O)c1c(C(C)C)cc(C(C)C)cc1C(C)C	-19.4%	-11.7%	?	-58.5*	0.1%	-18.7%
Cc1cccc(C(=O)O/N=C(\N)Cc2ccc([N+](=O)[O-])cc2)c1	-30.8%	-17.2%	-22.3%	-7.2	-1.4%	25.9µM*
COCc1ccc(C(=O)N2CCOc3ccc(CN4CCN(c5ccc(F)cc5)CC4)cc3C2)o1	/	/	20.6µM*	/	/	20.6µM*
Cc1ccc(C)c(N2CCN(C(=O)c3ccc(CS(=O)Cc4ccc(Cl)cc4)o3)CC2)c1 (stereo unspecified)	-12.6%	?	?	-7.8	-9.5%	?
COC(=O)c1ccc2c(=O)n3nc(Nc4cc(OC)ccc4OC)sc3nc2c1	6.0%	17.9%	-17.0%	/	/	?
Cc1cccc(Cn2c(Sc3nc(C)cs3)nc3c2c(=O)[nH]c(=O)n3C)c1	-5.8%	-17.7%	18.4µM*	25.5	2.9%	?
CS(=O)(=O)N1CCCC(C(=O)Nc2ccc(F)c(F)c2)C1 (stereo unspecified)	4.6%	12.5%	?	1.0	4.6%	-2.4%

Compound activity: PubChem, National Center for Advancing Translational Sciences (NCATS)
